Source: PubChem BioAssay (Tox21)
Unmarked numbers belong to inactive results. Results filed as inconclusive are left out. A call without a number means that no potency is given here. The source made the active and inactive calls. Unless noted, the call rests on the fitted dose curve; in most records, active means well fitted curve in the direction sought with a large enough effect in the repeat runs; inconclusive means weak or mixed curves; inactive means no such curve, though single readings can be large; an effect the other way counts as inactive or inconclusive.

Key:
[1] = qHTS assay to identify small molecule agonists of the estrogen receptor alpha (ER-alpha) signaling pathway in the presence of an antagonist - cell viability counter screen (AID 1259386);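 further: cells exposed to compounds for 22 h at 37 °C before the viability read; nearly all actives have a fitted effect of over 30% in size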; further: potency means the concentration at half of the fitted maximal effect
How it was run: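 Read-out: CellTiter-Fluor fluorescence after 1hr reagent incubation, measured in the same wells as the luciferase readout. VM7Luc4E2 cells were exposed to 15 compound concentrations with 10.0nM ICI-182,780 for 22hr at 37C.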

[2] = target: Progesterone receptor (Homo sapiens) (UniProt P06401); assay: qHTS assay to identify small molecule agonists of the progesterone receptor (PR) signaling pathway (AID 1346784; calls by dose curve; further: nearly all actives have a fitted effect of over 30% in size; further: potency means the concentration at half of the fitted maximal effect)
How it was run: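 Seed PR-UAS-bla HEK 293T cells (2% charcoal-stripped FBS), incubate 6 hr at 37C; add compounds in DMSO, 16 hr at 37C; add LiveBLAzer B/G substrate, 2 hr RT; read fluorescence intensity.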

[3] = target: Progesterone receptor (Homo sapiens) (UniProt P06401); assay: qHTS assay to identify small molecule antagonists of the progesterone receptor (PR) signaling pathway (AID 1346795; active means well fitted inhibition curve with a large enough effect in the signal ratio in the repeat runs, not every such curve was filed as active; the % refers to the signal ratio; further: potency means the concentration at half of the fitted maximal effect)
How it was run: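 Screening used a GripTite HEK293T line with PR-responsive UAS-beta-lactamase. Cells were challenged with compound in the presence of 1 nM R5020 final for 16 hr at 37C; B/G FRET substrate, 2 hr room temperature, fluorescence.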

[4] = qHTS assay to identify small molecule antagonists of the progesterone receptor (PR) signaling pathway - cell viability counter screen (AID 1346798); further: nearly all actives have a fitted effect of over 50% in size; further: potency means the concentration at half of the fitted maximal effect
How it was run: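 Measures cytotoxicity in parallel with the PR antagonist reporter read: HEK293T PR-UAS-bla cells get compound and R5020 for 16 hr, and remaining viable cells are quantified by CellTiter-Glo luminescence.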

[5] = qHTS assay to identify small molecule agonists of the progesterone receptor (PR) signaling pathway - cell viability counter screen (AID 1346799; calls by dose curve; further: nearly all actives have a fitted effect of over 45% in size)
How it was run: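 Using the same plates as the PR reporter screen, HEK293T PR-UAS-bla cells received compounds for 16 hr at 37C and were then lysed with CellTiter-Glo; luminescence was read 30 min later at room temperature.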

[6] = qHTS assay to identify small molecule antagonists of the TGF-beta/Smad signaling pathway - cell viability counter screen (AID 1346824); further: nearly all actives have a fitted effect of over 50% in size
How it was run: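 SBE-bla HEK 293T cells were plated overnight at 37 C, then given compounds in DMSO plus TGF-beta1 (added as 0.25 ng/mL solution) for 5 hr. After the bla read, CellTiter-Glo was added to the same wells and luminescence read after 30 min at room temperature.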

[7] = qHTS assay to identify small molecule agonists of the TGF-beta/Smad signaling pathway - cell viability counter screen (AID 1346829); further: top concentration of the series differs between compounds; nearly all actives have a fitted effect of over 45% in size
How it was run: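 Here the cytotoxicity of library compounds is measured in SBE-bla HEK 293T cells treated for 5 hr, using CellTiter-Glo added to wells already read for the beta-lactamase reporter.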

[8] = qHTS assay to identify small molecule agonists of the TGF-beta/Smad signaling pathway (AID 1346859; active means well fitted activation curve with a large enough effect in the signal ratio in the repeat runs, not every such curve was filed as active; the % refers to the signal ratio; further: series mostly up to about 77 µM)
How it was run: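 Beta-lactamase reporter activity downstream of Smad binding elements was measured in stably transfected HEK 293T cells; compounds were incubated for 5 hr, substrate for 2 hr at room temperature.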

[9] = target: Thyrotropin-releasing hormone receptor (Homo sapiens) (UniProt P34981); assay: qHTS assay to identify small molecule antagonists of the thyrotropin-releasing hormone receptor (TRHR) signaling pathway (AID 1346877; active means well fitted inhibition curve with a large enough effect in the repeat runs, not every such curve was filed as active; further: series mostly up to about 51 µM)
How it was run: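 HEK293/TRHR cells, 18 h, 37 °C; Ca2+ dye 2 h; cpd 5 min RT; TRH 1 nM final; fluorescence read 3 min, 1 s intervals; 15 concs, triplicate.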

[10] = target: Thyrotropin receptor (Homo sapiens) (UniProt P16473); assay: qHTS assay to identify small molecule antagonists of the thyroid stimulating hormone receptor (TSHR) signaling pathway (AID 1259385; calls by dose curve; further: nearly all actives have a fitted effect of over 20% in size)
How it was run: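 TSHR-HEK293 cells were plated and held 18 h at 37C/5% CO2, then given compound plus Ro20-1724 and stimulated with TSH at 1.5 ng/mL final. After 30 min at room temperature, cAMP was detected with cAMP-d2/anti-cAMP-cryptate (1 h) by fluorescence.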

Chain of Thyrotropin receptor (Homo sapiens) (P16473 whole entry, looked up): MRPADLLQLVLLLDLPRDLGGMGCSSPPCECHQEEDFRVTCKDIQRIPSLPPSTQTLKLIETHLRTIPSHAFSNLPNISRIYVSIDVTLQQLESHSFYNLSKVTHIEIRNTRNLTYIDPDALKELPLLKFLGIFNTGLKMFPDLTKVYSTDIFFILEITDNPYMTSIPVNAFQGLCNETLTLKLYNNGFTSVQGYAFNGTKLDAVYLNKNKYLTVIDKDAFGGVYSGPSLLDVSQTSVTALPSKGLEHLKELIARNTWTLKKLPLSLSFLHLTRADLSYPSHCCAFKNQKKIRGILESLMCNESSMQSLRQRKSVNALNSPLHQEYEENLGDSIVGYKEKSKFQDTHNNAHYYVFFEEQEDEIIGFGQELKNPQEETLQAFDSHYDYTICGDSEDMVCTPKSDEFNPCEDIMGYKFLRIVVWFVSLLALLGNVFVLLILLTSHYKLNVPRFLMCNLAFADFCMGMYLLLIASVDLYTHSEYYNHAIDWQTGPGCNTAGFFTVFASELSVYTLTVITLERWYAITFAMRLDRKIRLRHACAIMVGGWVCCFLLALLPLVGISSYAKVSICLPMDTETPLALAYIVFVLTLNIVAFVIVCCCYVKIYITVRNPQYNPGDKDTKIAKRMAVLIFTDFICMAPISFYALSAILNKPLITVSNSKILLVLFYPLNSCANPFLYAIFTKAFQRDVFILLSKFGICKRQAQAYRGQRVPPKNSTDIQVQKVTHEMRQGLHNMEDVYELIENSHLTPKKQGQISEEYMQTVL
Chain of Progesterone receptor (Homo sapiens) (P06401 whole entry, looked up): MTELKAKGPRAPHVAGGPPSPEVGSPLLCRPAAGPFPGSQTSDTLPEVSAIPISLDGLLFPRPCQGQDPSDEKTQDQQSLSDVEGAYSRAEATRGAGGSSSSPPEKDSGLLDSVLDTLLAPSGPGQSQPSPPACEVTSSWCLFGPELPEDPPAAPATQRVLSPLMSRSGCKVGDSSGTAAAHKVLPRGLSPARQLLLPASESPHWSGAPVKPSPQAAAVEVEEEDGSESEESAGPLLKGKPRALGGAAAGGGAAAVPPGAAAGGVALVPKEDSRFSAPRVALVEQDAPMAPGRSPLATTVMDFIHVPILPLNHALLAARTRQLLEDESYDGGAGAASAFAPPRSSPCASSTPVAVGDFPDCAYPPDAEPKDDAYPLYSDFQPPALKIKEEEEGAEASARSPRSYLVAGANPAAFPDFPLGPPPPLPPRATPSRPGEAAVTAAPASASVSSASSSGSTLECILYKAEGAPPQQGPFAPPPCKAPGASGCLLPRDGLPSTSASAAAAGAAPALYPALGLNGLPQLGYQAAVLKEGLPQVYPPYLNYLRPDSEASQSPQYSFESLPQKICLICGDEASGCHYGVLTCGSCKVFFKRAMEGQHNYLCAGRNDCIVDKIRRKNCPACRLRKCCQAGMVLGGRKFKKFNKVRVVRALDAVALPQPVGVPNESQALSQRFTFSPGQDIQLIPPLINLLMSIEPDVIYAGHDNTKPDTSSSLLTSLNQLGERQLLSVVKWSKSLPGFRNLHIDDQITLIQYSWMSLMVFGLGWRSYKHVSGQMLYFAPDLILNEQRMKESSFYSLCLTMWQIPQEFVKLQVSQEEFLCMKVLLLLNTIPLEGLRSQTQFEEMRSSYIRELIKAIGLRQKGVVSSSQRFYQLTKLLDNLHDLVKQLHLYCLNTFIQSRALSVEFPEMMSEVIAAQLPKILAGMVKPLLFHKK
Chain of Thyrotropin-releasing hormone receptor (Homo sapiens) (P34981 whole entry, looked up): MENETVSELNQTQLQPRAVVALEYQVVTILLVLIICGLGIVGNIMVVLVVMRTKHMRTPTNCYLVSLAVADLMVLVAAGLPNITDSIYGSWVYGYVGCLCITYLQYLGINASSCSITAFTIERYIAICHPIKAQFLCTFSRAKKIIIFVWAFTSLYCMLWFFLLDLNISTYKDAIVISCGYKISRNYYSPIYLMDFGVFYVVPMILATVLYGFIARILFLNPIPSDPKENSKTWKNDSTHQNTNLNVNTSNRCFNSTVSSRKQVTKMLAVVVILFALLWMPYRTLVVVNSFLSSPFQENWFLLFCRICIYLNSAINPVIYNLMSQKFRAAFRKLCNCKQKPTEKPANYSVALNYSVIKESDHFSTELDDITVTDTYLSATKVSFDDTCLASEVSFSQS

C/C=C(\C)C(=O)OCCC(C)CCC=C(C)C (stereo not drawn)
Potency [1]: inactive
Potency [2]: inactive
Potency [3]: inactive
Potency [4]: inactive
Potency [5]: inactive
outcome [6]: inactive
outcome [7]: inactive
outcome [8]: inactive

CN(C)CCOC1=Cc2ccccc2Sc2ccc(Cl)cc21
Potency [1]: inactive
Potency [2]: inactive
Potency [4]: inactive
Potency [5]: inactive
outcome [6]: inactive
outcome [7]: inactive
outcome [8]: inactive
outcome [9]: inactive

OC/C(Br)=C(\Br)CO
Potency [1]: inactive
Potency [2]: inactive
Potency [3]: inactive
Potency [4]: inactive
Potency [5]: inactive
outcome [6]: inactive
outcome [7]: inactive
outcome [8]: inactive
outcome [9]: inactive

CC(=O)OCC(=O)[C@@]12OC(C)(C)O[C@@H]1C[C@H]1[C@@H]3C[C@H](F)C4=CC(=O)C=C[C@]4(C)[C@@]3(F)[C@@H](O)C[C@@]12C
Potency [1]: inactive
Potency [2]: 0.0033 µM (active)
Potency [3]: inactive
Potency [4]: inactive
outcome [6]: inactive
outcome [7]: inactive
outcome [8]: inactive

CCCCCCCCSCCO
Potency [10]: inactive
Potency [4]: inactive
Potency [5]: inactive
outcome [6]: inactive
outcome [7]: inactive
outcome [8]: inactive
outcome [9]: inactive

Nc1c(I)cc(I)c(C(=O)N(CCC(=O)O)c2ccccc2)c1I
Potency [1]: inactive
Potency [2]: inactive
Potency [3]: inactive
Potency [4]: inactive
Potency [5]: inactive
outcome [6]: inactive
outcome [7]: inactive
outcome [8]: inactive
outcome [9]: inactive

CC(COc1ccc(C(C)(C)C)cc1)OS(=O)OCCCl (stereo not drawn)
Potency [10]: inactive
outcome [6]: inactive
outcome [7]: inactive
outcome [8]: inactive
outcome [9]: inactive

Nc1nccs1
Potency [1]: inactive
Potency [2]: inactive
Potency [3]: inactive
Potency [4]: inactive
Potency [5]: inactive
outcome [6]: inactive
outcome [7]: inactive
outcome [8]: inactive
outcome [9]: inactive

O=C(Nc1ccccc1)Nc1ccccc1
Potency [1]: inactive
Potency [2]: inactive
Potency [4]: inactive
Potency [5]: inactive
outcome [6]: inactive
outcome [7]: inactive
outcome [8]: inactive
outcome [9]: inactive

CC(C)C(=O)O
Potency [1]: inactive
Potency [2]: inactive
Potency [3]: inactive
Potency [4]: inactive
Potency [5]: inactive
outcome [6]: inactive
outcome [7]: inactive
outcome [8]: inactive

CCOC(=O)CC(=O)C(=O)OCC
Potency [10]: inactive
Potency [4]: 15.4 µM (active)
outcome [6]: inactive
outcome [7]: inactive
outcome [8]: inactive
outcome [9]: inactive

C[C@@H]1C[C@H]2[C@@H]3CCC4=CC(=O)C=C[C@]4(C)[C@@]3(F)[C@@H](O)C[C@]2(C)[C@H]1C(=O)CO
Potency [10]: inactive
Potency [3]: inactive
Potency [4]: inactive
outcome [6]: inactive
outcome [7]: inactive
outcome [8]: inactive
outcome [9]: inactive

CC1=NN(c2ccc(C(=O)O)cc2)C(=O)C1
Potency [1]: inactive
Potency [2]: inactive
Potency [3]: inactive
Potency [4]: inactive
Potency [5]: inactive
outcome [6]: inactive
outcome [7]: inactive
outcome [8]: inactive
outcome [9]: inactive

Cc1ccc(/C=N/n2c(-c3ccccc3)csc2=S)cc1
Potency [10]: inactive
Potency [2]: inactive
outcome [8]: inactive
outcome [9]: inactive

Nc1ccc(Cl)cc1[N+](=O)[O-]
Potency [10]: inactive
Potency [2]: inactive
Potency [4]: inactive
Potency [5]: inactive
outcome [7]: inactive
outcome [8]: inactive
outcome [9]: inactive

C=CC(C)=CCC=C(C)C
Potency [1]: inactive
Potency [2]: inactive
Potency [3]: inactive
Potency [4]: inactive
Potency [5]: inactive
outcome [6]: inactive
outcome [7]: inactive
outcome [8]: inactive

COC(=O)Nc1nc2ccc(C(=O)c3cccs3)cc2[nH]1
Potency [10]: inactive
Potency [2]: inactive
outcome [6]: inactive
outcome [7]: inactive
outcome [8]: inactive

COc1ccccc1N=Nc1c(S(=O)(=O)O)cc2cc(S(=O)(=O)O)cc(NC(C)=O)c2c1O
Potency [1]: 22.9 µM (active)
Potency [2]: inactive
Potency [3]: inactive
Potency [4]: inactive
Potency [5]: inactive
outcome [6]: inactive
outcome [7]: inactive
outcome [8]: inactive
outcome [9]: inactive

CCCCC(CC)COC(=O)COc1ccc(Cl)cc1C (stereo not drawn)
Potency [1]: inactive
Potency [2]: inactive
Potency [3]: inactive
Potency [4]: inactive
Potency [5]: inactive
outcome [6]: inactive
outcome [7]: inactive
outcome [8]: inactive

CC(=O)CC(c1ccc([N+](=O)[O-])cc1)c1c(O)c2ccccc2oc1=O (stereo not drawn)
Potency [1]: inactive
Potency [2]: inactive
Potency [3]: inactive
Potency [4]: inactive
Potency [5]: inactive
outcome [6]: inactive
outcome [7]: inactive
outcome [8]: inactive

NCC1CCCC(CN)C1 (stereo not drawn)
Potency [1]: inactive
Potency [2]: inactive
Potency [3]: inactive
Potency [4]: inactive
Potency [5]: inactive
outcome [6]: inactive
outcome [7]: inactive
outcome [8]: inactive
outcome [9]: inactive

Nc1ccc(S(=O)(=O)O)cc1
Potency [1]: inactive
Potency [2]: inactive
Potency [3]: inactive
Potency [4]: inactive
Potency [5]: inactive
outcome [6]: inactive
outcome [7]: inactive
outcome [8]: inactive
outcome [9]: inactive

CO/N=C1\CN(c2nc3c(cc2F)c(=O)c(C(=O)O)cn3C2CC2)CC1CN (stereo not drawn)
Potency [10]: inactive
Potency [4]: inactive
Potency [5]: inactive
outcome [6]: inactive
outcome [7]: inactive
outcome [8]: inactive

NC(=O)N(O)[C@@H]1C=C[C@H](Oc2cccc(Oc3ccc(F)cc3)c2)C1
Potency [10]: inactive
Potency [2]: inactive
outcome [6]: inactive
outcome [7]: inactive
outcome [8]: inactive

O=C(N/N=C/c1ccc([N+](=O)[O-])o1)c1ccc(O)cc1
Potency [10]: inactive
Potency [2]: inactive
Potency [4]: inactive
outcome [6]: inactive
outcome [7]: inactive
outcome [8]: inactive
outcome [9]: inactive

Oc1ccc(Nc2ccccc2)cc1
Potency [1]: inactive
Potency [2]: inactive
Potency [3]: 27.3 µM (active)
Potency [4]: inactive
outcome [6]: inactive
outcome [7]: inactive
outcome [8]: inactive
outcome [9]: inactive

O=c1[nH]c2ccc(S(=O)CCN3CCC(Cc4ccc(F)cc4)CC3)cc2o1 (stereo not drawn)
Potency [10]: inactive
Potency [2]: inactive
outcome [6]: inactive
outcome [7]: inactive
outcome [9]: inactive

CCC(C(=O)OCCOCCN(CC)CC)c1ccccc1 (stereo not drawn)
Potency [1]: inactive
Potency [2]: inactive
Potency [4]: inactive
Potency [5]: inactive
outcome [6]: inactive
outcome [7]: inactive
outcome [8]: inactive
outcome [9]: inactive

CCc1c2c(nc3ccc(OC(=O)N4CCC(N5CCCCC5)CC4)cc13)-c1cc3c(c(=O)n1C2)COC(=O)[C@]3(O)CC
Potency [1]: inactive
Potency [2]: inactive
Potency [3]: inactive
Potency [4]: inactive
Potency [5]: inactive
outcome [7]: inactive
outcome [8]: inactive
outcome [9]: inactive

CC(C)(C)CC(C)(C)c1ccc(OCCO)cc1
Potency [1]: 34.2 µM (active)
Potency [2]: inactive
Potency [3]: 48.3 µM (active)
outcome [6]: inactive
outcome [7]: inactive
outcome [8]: inactive
outcome [9]: inactive

COc1cc2ncnc(Nc3ccc(F)c(Cl)c3)c2cc1OCCCN1CCOCC1
Potency [10]: inactive
Potency [3]: 21.1 µM (active)
outcome [6]: inactive
outcome [7]: inactive
outcome [8]: inactive
outcome [9]: inactive

CCOc1cc(N)c(Cl)cc1C(=O)NCC1CN(Cc2ccc(F)cc2)CCO1 (stereo not drawn)
Potency [10]: inactive
Potency [2]: inactive
Potency [4]: inactive
Potency [5]: inactive
outcome [6]: inactive
outcome [7]: inactive
outcome [8]: inactive

O=C(Nc1ccc([N+](=O)[O-])cc1)Nc1ccc([N+](=O)[O-])cc1
Potency [1]: inactive
Potency [2]: inactive
Potency [3]: inactive
outcome [6]: inactive
outcome [7]: inactive
outcome [8]: inactive
outcome [9]: inactive

O=C(CCCN1CCC(O)(c2ccc(Br)cc2)CC1)c1ccc(F)cc1
Potency [1]: inactive
Potency [2]: inactive
Potency [4]: inactive
Potency [5]: inactive
outcome [6]: inactive
outcome [7]: inactive
outcome [8]: inactive
outcome [9]: inactive

CCOC(=O)C(C)Oc1ccc(Oc2nc3ccc(Cl)cc3o2)cc1 (stereo not drawn)
Potency [1]: inactive
Potency [2]: inactive
Potency [4]: inactive
Potency [5]: inactive
outcome [6]: inactive
outcome [7]: inactive
outcome [8]: inactive
outcome [9]: inactive

C/C=C/C=C/CCCCCCCO
Potency [10]: inactive
Potency [2]: inactive
outcome [6]: inactive
outcome [7]: inactive
outcome [8]: inactive
outcome [9]: inactive
